Experimental data reported in the supplement of paper PMC7156485.
Where a name gives a salt, the structure may show the parent alone. ± gives the standard deviation of the averaged measurements.

These molecules were tested on HCC1569 (assay: cell number relative to DMSO (% of DMSO); higher = more cells (less growth inhibition / toxicity)). Conditions: concentration: 10 µM; 24 h.
Method in brief: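 Cells were seeded at 800 per well in 384-well plates with RPMI containing 10% FBS; both HCC1569 and TDF lines were used. Compounds were added at 10 µM for 24 h at 37 °C, in triplicate, before fixation in 3.7% formaldehyde and staining with a rabbit anti-H1.0 antibody, an AlexaFluor 647 secondary and DAPI. H1.0 nuclear intensity or cell number is reported as percent of the plate control using the median of replicates, and HCC1569 values were smoothed for positional effects.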
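Also: TDF denotes transformed human dermal fibroblasts of mesenchymal origin.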

Compound | cell number
COCCc1ccc(OCC(O)CNC(C)C)cc1.COCCc1ccc(OCC(O)CNC(C)C)cc1.O=C(O)C(O)C(O)C(=O)O (racemic) | 99.5
O=c1[nH]c(=O)n(C2CCCO2)cc1F (stereo not given) [Ftorafur] | 104
CC12CCC3c4ccc(O)cc4CCC3C1CC(O)C2O (stereo not given) [Estriol] | 98.5
CC1CCN(C(=O)CC#N)CC1N(C)c1ncnc2[nH]ccc12 (stereo not given) [Tasocitinib] | 110
COC(=O)C(N)Cc1ccc(Cl)cc1.Cl (racemic) [DL-p-Chlorophenylalanine methyl ester hydrochloride] | 97.3
N[C@H](CO)C(=O)O [D-Serine] | 104
O=C1NC(=O)C(=Cc2ccc3c(c2)OC(F)(F)O3)S1 [PI 3-KbInhibitor II] | 100
O=C(Nc1ccc(Oc2ccnc3[nH]ccc23)c(F)c1)c1cccn(-c2ccc(F)cc2)c1=O | 102
NC(=S)c1ccc[n+](C2OC(COP(=O)([O-])OP(=O)(O)OCC3OC(n4cnc5c(N)ncnc54)C(OP(=O)([O-])O)C3O)C(O)C2O)c1.[Na+] (stereo not given) [Thio-NADP sodium] | 94.1
c1ccc(C2CN3CCSC3=N2)cc1 (stereo not given) [Levamisole] | 98.3
CCN(CC)C(=S)SSC(=S)N(CC)CC [Disulfiram] | 93.4 ± 1.7
CC1C(=O)N=C2Nc3cccc(Cl)c3CN21 (stereo not given) [Quazinone] | 111
COc1ccc(/C=C\c2cc(OC)c(OC)c(OC)c2)cc1O [2-methoxy-5-[(Z)-2-(3,4,5-trimethoxyphenyl)ethenyl]phenol] | 61.6
COc1ccc2cc(OCC3(C(=O)O)CN(C(=O)c4ccc(F)cc4)C3)ccc2c1 | 105
CC(CCc1ccccc1)NCC(O)c1ccc(O)c(C(N)=O)c1.Cl (stereo not given) [Labetalol hydrochloride] | 101
Cn1cc(-c2ccc3nnc(C(F)(F)c4ccc5ncccc5c4)n3n2)cn1 | 102
Nc1nc(=O)n(C2CSC(CO)O2)cc1F (stereo not given) [Emtricitabine] | 105
NS(=O)(=O)c1cc2c(cc1Cl)NC(C1CC3C=CC1C3)NS2(=O)=O (stereo not given) [Cyclothiazide] | 100
CN1CCC(=C2c3ccccc3CC(=O)c3sccc32)CC1 [Ketotifen] | 104
Cc1cc(CS(=O)(=O)c2ccccc2)cc(OCc2ccc(CN3CCC[C@@H]3CO)cc2)c1 [PF-543 hydrochloride] | 95.8

Compound | cell number
Cc1nc(Nc2ncc(C(=O)Nc3c(C)cccc3Cl)s2)cc(N2CCN(CCO)CC2)n1 [Dasatinib] | 45.9
CN1CCCCC1CCN1c2ccccc2Sc2ccc(S(C)=O)cc21.O=S(=O)(O)c1ccccc1 (stereo not given) [Mesoridazine besylate] | 103
CC[C@H](C(=O)Nc1ccccc1N1CCCC1)c1ccccc1 [(2S)-2-Phenyl-N-[2-(1-pyrrolidinyl)phenyl]butanamide] | 101
O=C(O)CCC(C(=O)O)N1C(=O)c2ccccc2C1=O [L-Glutamic acid, N-phthaloyl-] | 101
CCCCCCCCCCCC=CCCCCCC(=O)O [7(E)-Nonadecenoic acid] | 98.7
CC1CCCC(C)N1NC(=O)c1ccc(Cl)c(S(N)(=O)=O)c1 (stereo not given) [Clopamide] | 100
C[C@@H](Nc1ncnc2[nH]c(-c3ccc(O)cc3)cc12)c1ccccc1 | 66
CC(C)(Oc1ccc(CCNC(=O)c2ccc(Cl)cc2)cc1)C(=O)O [Bezafibrate] | 98.4
COc1ccccc1CNCCCCCCNCCCCCCCCNCCCCCCNCc1ccccc1OC.Cl.Cl.Cl.Cl [Methoctramine tetrahydrochloride] | 104
O=C1NC(C(=O)O)CS1 (stereo not given) [Procysteine] | 101
Nc1ccc(S(=O)(=O)Nc2ncccn2)cc1 [Sulfadiazine] | 101
CCC(=O)OC1(C(=O)CCl)C(C)CC2C3CCC4=CC(=O)C=CC4(C)C3(F)C(O)CC21C (stereo not given) [Clobetasol Propionate] | 109
CCCCCCCCCC(=O)NC(CN1CCOCC1)C(O)c1ccccc1 (racemic) | 99.8
CCCCCOC(=O)Nc1nc(=O)n(C2OC(C)C(O)C2O)cc1F (stereo not given) [Capecitabine] | 102
O=C(c1ccc(C(=O)N2CCC(N3CCCC3)CC2)c(Nc2ccccc2)c1)N1CCC(N2CCCC2)CC1 | 99.8
COc1cc(CCC(C)=O)ccc1O [Vannilylacetone] | 105
O=c1ccc2ccc(O)c(O)c2o1 [Daphnetin] | 106
O=c1c(O)c(-c2ccccc2O)oc2cc(O)cc(O)c12 [Datiscetin] | 101
COc1cc(CC(=O)O)ccc1O [4-Hydroxy-3-methoxyphenylacetic acid] | 105
O=C(O)CC/C=C\C[C@H]1CO[C@@H](c2ccccc2Cl)O[C@H]1c1ccccc1O | 100
